# Measurements reported in PubChem BioAssay AID743358 (Broad Institute, 2014).
# Values without a mark were called inactive.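 The calls were made as follows: active = ATP signal drop in HepG2 cells with fitted half-maximal concentration at most twice the top tested dose; inconclusive = flat curve losing 30 to 70% signal, or poor fit; inactive = the rest.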
# Assay: HepG2 cell cytotoxicity, dose response, cytotoxicity control, luminescence, dry powder, set 9 (AID 743358)
# Settings: HepG2 viability, ATP luminescence, 72 h; series mostly up to 26 µM; activity change, negative = cytotoxicity: at the top concentration
row,SMILES,"activity change, negative = cytotoxicity"
1,CN1c2ccc(-c3cccc(F)c3)cc2[C@H]2[C@H](CCN2C(=O)Cc2ccccc2)[C@H]1CO,-1.4% [at 23.5 µM]
2,COc1ccc(NC(=O)N2CC[C@@H]3[C@@H](CO)N(C)c4ccc(-c5cccc(F)c5)cc4[C@@H]32)cc1,-6.83%
3,CCC(=O)N1CC[C@@H]2[C@@H](CO)N(C)c3ccc(-c4ccc(F)cc4)cc3[C@@H]21,12.3% [at 23.5 µM]
4,COc1ccccc1NC(=O)N1CC[C@@H]2[C@@H](CO)N(C)c3ccc(-c4cccc(F)c4)cc3[C@@H]21,19.8% [at 12 µM]
5,CC(=O)c1ccc(N2CC3(CN(C(=O)c4ccc5c(c4)OCO5)C3)C2)cc1,2.7%
6,COc1ccc(NC(=O)N2CC[C@@H]3[C@@H](CO)N(C)c4ccc(-c5ccc(F)cc5)cc4[C@@H]32)cc1,-3.27%
7,COc1ccccc1NC(=O)N1CC[C@@H]2[C@@H](CO)N(C)c3ccc(-c4ccc(F)cc4)cc3[C@@H]21,-3.19%
8,COc1ccccc1C(=O)N1CCN(c2ccc(C(C)=O)cc2)CC1,-1.61%
9,CN(C)C(=O)c1ccc(N2CCN(C(=O)c3ccc4c(c3)OCO4)CC2)cc1,-0.61%
10,COCC(=O)N1CC[C@@H]2[C@@H](CO)N(C)c3ccc(-c4cccc(F)c4)cc3[C@@H]21,3.43%
11,CN1c2ccc(-c3ccc(F)cc3)cc2[C@H]2[C@H](CCN2C(=O)Nc2ccc(F)cc2)[C@H]1CO,0.957%
12,CC(=O)c1ccc(N2CCN(C(=O)c3ccc4c(c3)OCO4)CC2)cc1,-1.15%
13,CN1c2ccc(-c3cccc(F)c3)cc2[C@H]2[C@H](CCN2C(=O)c2ccc3c(c2)OCO3)[C@@H]1CO,-0.839%
14,CC(=O)c1ccc(N2CCN(C(=O)c3ccccc3F)CC2)cc1,-2.66%
15,CCCCCCCC(=O)N1CC[C@@H]2[C@@H](CO)N(C)c3ccc(-c4cccc(F)c4)cc3[C@@H]21,-3.77%
16,COC(=O)c1ccc(N2CCN(C(=O)c3ccc4c(c3)OCO4)CC2)cc1,-9.05%
17,CNS(=O)(=O)c1ccc(N2CCN(C(=O)c3ccc4c(c3)OCO4)CC2)cc1,8.97%
